From PubChem BioAssay (NCI) come the findings set out here.

Compounds without any hit were thinned out: in the full panel of roughly 83,000, 20% have a hit.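 The test compound was applied at a single concentration to cells in 96-well plates for 48 hours, and percent growth was recorded.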 Unmarked numbers belong to inactive results. Active and inactive are the calls of the source. How the source made its calls: active means growth percent below 10; inactive means the rest.

The first test deals with MCF7 breast. Kind of test: NCI-60 one-dose screen, 48 h (100 = growth as untreated, 0 = no growth, -100 = all killed). Conditions: 10 µM unless noted.
On to `O=C1c2cccnc2C(=O)c2nc3cc(N4CCN(C5CC5)CC4)ccc3nc21`, for which the growth is -56.1% (active).

For the compound `CC1NC(=S)NC(=O)/C1=C/c1cc(=O)oc2c1ccc1ccccc12` (stereo unspecified), the growth is 89.9%.

On to `Clc1ccc2c(c1)c(-c1ccccc1)nc1nncn12`, for which the growth is 99%.

Turning to `O=C1Nc2ccccc2/C1=N/c1nc(-c2ccc(Cl)cc2)cs1`, the growth was 52.6%.

`CCCCCCNC(=O)Oc1ccc(/C(=C(/CC)Cc2ccccc2)c2ccc(OCCN(CC)CC)cc2)cc1`: the growth was 10.1%.

On to `Clc1ccc(N2N=C(c3cccc(Nc4ccncc4)c3)CC2c2ccc(Br)cc2)cc1` (stereo unspecified), for which the growth was -51.5% (active).

Consider `Cc1ccc(C2CC(c3cccc(Nc4ccncc4)c3)=NN2c2ccccc2)cc1` (stereo unspecified), for which the growth is -92% (active).

For `CSc1nnc2c(=O)n(C)c(=O)n(C)c2n1`, the growth is 97.8%.

In the case of `O=S(=O)(NCCCNc1nccc(-c2c(-c3cccc(O)c3)nc3occn23)n1)c1ccc(F)cc1`, the growth is 85.2%.

For `O=C1Nc2c(ccc(Cl)c2Cl)/C1=C/c1ccc([N+](=O)[O-])cc1`, the growth is 90.4%.

Take `Cc1cccc(Oc2ccc(Nc3ncnc4ccc(NC(=O)CN(C)C)cc34)cc2Cl)c1`: the growth was 22.7%.

For `CC(=O)c1cc2c(N)c(C(=O)Nc3cncc4ccccc34)sc2nc1C`, the growth is 91.6%.

As to `COc1ccc(-c2nc(N/N=C/c3c[nH]c4ccccc34)nc(N3CCOCC3)c2C#N)cc1`, the growth is 80.2%.

Turning to `Cc1ccc(S(=O)(=O)Nc2ccc(Cl)cc2)cc1`, the growth was 93.7%.

For `C=C1C(=O)O[C@H]2[C@H]1CC/C(COC(=O)CCCCCC(=O)OC/C1=C/CC[C@@]3(C)O[C@H]3[C@H]3OC(=O)C(=C)[C@@H]3CC1)=C\CC[C@@]1(C)O[C@@H]21`, the growth was 12.8%.

`CCCCCN1C=C/C(=C\C(=O)N(C)c2ccc(Br)cc2)c2ccccc21`: the growth was 91%.

`C/C(=C(/c1ccccc1)c1ccc(OCC(O)CNCCN2CCOCC2)cc1)c1ccccc1` (stereo unspecified): the growth is 44.6%.

As for `Cn1c(COC(=O)NCCN2CCOCC2)nc2c(N3CCOCC3)nc(-c3ccccc3)nc21`, the growth is -59% (active).

Take `COc1cc(CCNc2nc3cc(N)cc(N)c3nc2-c2ccccc2)cc(OC)c1`: the growth is -79.9% (active).

For the compound `O=C(Nc1nc(-c2ccccc2Cl)cs1)c1cc(-c2ccccc2)nc2ccc(Cl)cc12`, the growth is 25.8%.

On to `O=C1OC(=O)C2C1CC=CC2c1ccccc1` (stereo unspecified), for which the growth was 89%.

As to `CCCCCCCCCCCC(=O)C(CCCCCCCCCC)C(=O)Nc1ccccc1` (stereo unspecified), the growth is 108%.

Take `COc1ccc(/C(=C\c2ccccc2)C(=O)O)cc1OC`: the growth is 93.7%.

As for `C=C1C(=O)O[C@H]2[C@H]1CC/C(COC(=O)/C=C/c1c[nH]c3ccccc13)=C\CC[C@@]1(C)O[C@@H]21`, the growth was -40.1% (active).

Take `CC1=CC[C@@H]2CC[C@]3(C)[C@H](CC[C@@H]4[C@@]5(C)CCCNC(C)(C)[C@@H]5CC[C@]43C)[C@H]2[C@@H]1C`: the growth is -28.2% (active).

Turning to `N#CC1=C(N)Oc2c(ccc3ccccc23)C1c1ccc([N+](=O)[O-])cc1` (stereo unspecified), the growth is 51.8%.

As to `CN(C)C(=O)OCc1nc2c(N3CCOCC3)nc(-c3ccccc3)nc2n1C`, the growth was -60% (active).

Consider `C=C(C)[C@@H]1CC[C@]2(C(=O)NCCCN(CCC#N)CCC#N)CC[C@]3(C)[C@H](CC[C@@H]4[C@@]5(C)CCC(=O)C(C)(C)[C@@H]5CC[C@]43C)[C@@H]12`, for which the growth is 92.8%.

Regarding `COc1ccc(-c2cnnc3c(-c4cccc(C(F)(F)F)c4)cnn23)cc1`, the growth is 73.9%.

`CN1CCN(C(=O)[C@]2(C)CC[C@]3(C)CC[C@]4(C)C(=CC(=O)[C@@H]5[C@@]6(C)CCC(=O)NC(C)(C)[C@@H]6CC[C@]54C)[C@@H]3C2)CC1`: the growth is 91.8%.

Regarding `Cc1ccc2[nH]c(=S)n(-c3ccc(S(=O)(=O)Nc4ccc(Cl)nn4)cc3)c(=O)c2c1`, the growth was 95%.

For the compound `COc1cc(OC)c(/C=C/C(=O)c2ccc(Nc3ncnc4ccccc34)cc2)c(OC)c1`, the growth was 0.53% (active).

On to `O=C(/C=C/c1ccc[nH]1)c1ccc(-n2ccc(C(F)(F)F)n2)cc1`, for which the growth was 72.2%.

For `COc1cc2nc(-c3ccc(C#N)cc3)[nH]c(=O)c2cc1OC`, the growth was 100%.

In the case of `O=c1[nH]nc(-c2ccc(Br)cc2)cc1Cc1ccc(O)cc1`, the growth is 86%.

For `Clc1ccc(C2CC(c3cccc(Nc4ccncc4)c3)=NN2c2ccccc2)cc1` (stereo unspecified), the growth is 4.93% (active).

On to `C=C(C)[C@@H]1CC[C@]2(CO)CC[C@]3(C)[C@H](CC[C@@H]4[C@@]5(C)CCCNC(C)(C)[C@@H]5CC[C@]43C)[C@@H]12`, for which the growth was -12.6% (active).

As to `c1ccc(C2CC(c3cccc(Nc4ccncc4)c3)=NN2c2ccccc2)cc1` (stereo unspecified), the growth was 14.4%.

A further test relates to HCT-116 colon. The description is as above. As to conditions: 10 µM unless noted.
In the case of `O=C1c2cccnc2C(=O)c2nc3cc(N4CCN(C5CC5)CC4)ccc3nc21`, the growth was 0.851% (active).

On to `CC1NC(=S)NC(=O)/C1=C/c1cc(=O)oc2c1ccc1ccccc12` (stereo unspecified), for which the growth is 91.8%.

Turning to `Clc1ccc2c(c1)c(-c1ccccc1)nc1nncn12`, the growth is 106%.

Take `O=C1Nc2ccccc2/C1=N/c1nc(-c2ccc(Cl)cc2)cs1`: the growth is 59.1%.

`CCCCCCNC(=O)Oc1ccc(/C(=C(/CC)Cc2ccccc2)c2ccc(OCCN(CC)CC)cc2)cc1`: the growth is 27.2%.

In the case of `Clc1ccc(N2N=C(c3cccc(Nc4ccncc4)c3)CC2c2ccc(Br)cc2)cc1` (stereo unspecified), the growth was 105%.

For `Cc1ccc(C2CC(c3cccc(Nc4ccncc4)c3)=NN2c2ccccc2)cc1` (stereo unspecified), the growth was -78% (active).

As for `CSc1nnc2c(=O)n(C)c(=O)n(C)c2n1`, the growth is 106%.

With `O=S(=O)(NCCCNc1nccc(-c2c(-c3cccc(O)c3)nc3occn23)n1)c1ccc(F)cc1`, the growth was 56.2%.

For `O=C1Nc2c(ccc(Cl)c2Cl)/C1=C/c1ccc([N+](=O)[O-])cc1`, the growth was 76.9%.

As for `Cc1cccc(Oc2ccc(Nc3ncnc4ccc(NC(=O)CN(C)C)cc34)cc2Cl)c1`, the growth is 21.4%.

For the compound `CC(=O)c1cc2c(N)c(C(=O)Nc3cncc4ccccc34)sc2nc1C`, the growth is 101%.

With `COc1ccc(-c2nc(N/N=C/c3c[nH]c4ccccc34)nc(N3CCOCC3)c2C#N)cc1`, the growth is 59.8%.

On to `Cc1ccc(S(=O)(=O)Nc2ccc(Cl)cc2)cc1`, for which the growth is 97.4%.

Consider `C=C1C(=O)O[C@H]2[C@H]1CC/C(COC(=O)CCCCCC(=O)OC/C1=C/CC[C@@]3(C)O[C@H]3[C@H]3OC(=O)C(=C)[C@@H]3CC1)=C\CC[C@@]1(C)O[C@@H]21`, for which the growth was -37.3% (active).

In the case of `CCCCCN1C=C/C(=C\C(=O)N(C)c2ccc(Br)cc2)c2ccccc21`, the growth was 80.7%.

Consider `C/C(=C(/c1ccccc1)c1ccc(OCC(O)CNCCN2CCOCC2)cc1)c1ccccc1` (stereo unspecified), for which the growth is 106%.

For `Cn1c(COC(=O)NCCN2CCOCC2)nc2c(N3CCOCC3)nc(-c3ccccc3)nc21`, the growth is -80.9% (active).

On to `COc1cc(CCNc2nc3cc(N)cc(N)c3nc2-c2ccccc2)cc(OC)c1`, for which the growth is -35.9% (active).

Consider `O=C(Nc1nc(-c2ccccc2Cl)cs1)c1cc(-c2ccccc2)nc2ccc(Cl)cc12`, for which the growth is 4.98% (active).

As for `O=C1OC(=O)C2C1CC=CC2c1ccccc1` (stereo unspecified), the growth was 97.3%.

For `CCCCCCCCCCCC(=O)C(CCCCCCCCCC)C(=O)Nc1ccccc1` (stereo unspecified), the growth was 93.8%.

In the case of `COc1ccc(/C(=C\c2ccccc2)C(=O)O)cc1OC`, the growth is 102%.

In the case of `C=C1C(=O)O[C@H]2[C@H]1CC/C(COC(=O)/C=C/c1c[nH]c3ccccc13)=C\CC[C@@]1(C)O[C@@H]21`, the growth is -83.8% (active).

On to `CC1=CC[C@@H]2CC[C@]3(C)[C@H](CC[C@@H]4[C@@]5(C)CCCNC(C)(C)[C@@H]5CC[C@]43C)[C@H]2[C@@H]1C`, for which the growth is -32.1% (active).

Consider `N#CC1=C(N)Oc2c(ccc3ccccc23)C1c1ccc([N+](=O)[O-])cc1` (stereo unspecified), for which the growth was 68.8%.

For the compound `CN(C)C(=O)OCc1nc2c(N3CCOCC3)nc(-c3ccccc3)nc2n1C`, the growth is -56.6% (active).

For the compound `C=C(C)[C@@H]1CC[C@]2(C(=O)NCCCN(CCC#N)CCC#N)CC[C@]3(C)[C@H](CC[C@@H]4[C@@]5(C)CCC(=O)C(C)(C)[C@@H]5CC[C@]43C)[C@@H]12`, the growth was 97.3%.

On to `COc1ccc(-c2cnnc3c(-c4cccc(C(F)(F)F)c4)cnn23)cc1`, for which the growth was 2.24% (active).

As to `CN1CCN(C(=O)[C@]2(C)CC[C@]3(C)CC[C@]4(C)C(=CC(=O)[C@@H]5[C@@]6(C)CCC(=O)NC(C)(C)[C@@H]6CC[C@]54C)[C@@H]3C2)CC1`, the growth is 93.1%.

As to `Cc1ccc2[nH]c(=S)n(-c3ccc(S(=O)(=O)Nc4ccc(Cl)nn4)cc3)c(=O)c2c1`, the growth is 39.7%.

As to `COc1cc(OC)c(/C=C/C(=O)c2ccc(Nc3ncnc4ccccc34)cc2)c(OC)c1`, the growth is -33.7% (active).

Take `O=C(/C=C/c1ccc[nH]1)c1ccc(-n2ccc(C(F)(F)F)n2)cc1`: the growth is 87.3%.

`COc1cc2nc(-c3ccc(C#N)cc3)[nH]c(=O)c2cc1OC`: the growth was 94.3%.

For the compound `O=c1[nH]nc(-c2ccc(Br)cc2)cc1Cc1ccc(O)cc1`, the growth is 100%.

Turning to `Clc1ccc(C2CC(c3cccc(Nc4ccncc4)c3)=NN2c2ccccc2)cc1` (stereo unspecified), the growth is -79.6% (active).

Regarding `C=C(C)[C@@H]1CC[C@]2(CO)CC[C@]3(C)[C@H](CC[C@@H]4[C@@]5(C)CCCNC(C)(C)[C@@H]5CC[C@]43C)[C@@H]12`, the growth is -78.9% (active).

For `c1ccc(C2CC(c3cccc(Nc4ccncc4)c3)=NN2c2ccccc2)cc1` (stereo unspecified), the growth is -67.1% (active).
